PubChem BioAssay (NCATS)

Experiment: qHTS profiling for inhibitors of Plasmodium falciparum (3D7) proliferation (AID 743322);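 also: infected erythrocytes exposed to compound for 72 h before lysis; 100% = DMSO vehicle wells and 0% = 0.29 µM artemisinin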
Details: P. falciparum 3D7 proliferation; at 28.7 µM (top of the series)
From the text: Plasmodium falciparum is a virulent malarial parasite that kills 1-2 million people worldwide each year. Transmitted by mosquitoes, the sporozoite form of the parasite enters the blood stream to infect hepatocytes, where they become merozoites that infect red blood cells (erythrocytes). Within erythrocytes, merozoites begin a […] cycle of growth and division, after which the parasite is released to infect new red blood cells. Gametocytes, which form within erythrocytes as well, circulate in the bloodstream and are ingested by the mosquito, thereby completing the life cycle. To profile malarial isolates for differential chemical responses and to identify inhibitors of malarial growth, an assay that measures P. falciparum growth and replication within erythrocytes was employed. This assay uses a DNA binding fluorescent dye (SYBR Green) to detect parasite DNA following cell lysis. Because mature erythrocytes lack DNA, only Plasmodium-derived DNA is detected.
The SYBR Green viability assay was adapted from a method described previously (Plouffe et al., 2008). For screening 3 ul culture medium was dispensed into 1536 well black clear bottom plates (Aurora Biotechnologies) using a Multidrop Combi (Thermo Fisher Scientific Inc.), 23 nL compounds in DMSO were added by a pin tool (Kalypsys), and 5 ul of erythrocytes infected with P. falciparum (0.3% parasitemia, 2.5% hematocrit final concentration) were added. The plates were incubated at 37 C in a humidified incubator in 5% CO2 for 72 h, and 2 ul lysis buffer (20 mM Tris HCl, 10 mM EDTA, 0.16% saponin, 1.6% triton X, 10X SYBR Green I supplied as 10,000X […] by Invitrogen) was added to each well. The plates were mixed for 25 sec with gentle shaking and incubated overnight at room temperature in the dark. The following morning, fluorescence intensity at 485(14) nm excitation and 535(25) nm emission wavelengths was measured on an EnVision (Perkin Elmer) plate reader. Plate reads were normalized relative to the control inhibitor (0.29 uM artemisinin) and vehicle (DMSO) wells present on each plate and then corrected by an algorithm using vehicle-only control plates at the beginning and end of the compound plate stack.

| SMILES | remaining parasite growth % (stronger effect = lower value) [%] |
| --- | --- |
| N[C@@H](Cc1ccc(O[S+](=O)([O-])c2cccc3cnccc23)cc1)C(=O)N1CCN(c2ccccc2)CC1 | -0.448 |
| N[C@@H](Cc1ccc(OS(=O)(=O)c2cccnc2)cc1)C(=O)N1CCN(c2ccccc2)CC1 | 41.2 |
| Cc1noc(C)c1C(=O)N1CCC2(CCCN(C(c3ccccc3)c3ccccc3)C2)CC1 | 18.5 |
| O=C([C@H](Cc1ccc(O[S+](=O)([O-])c2cccnc2)cc1)N[S+](=O)([O-])c1cccc2cnccc12)N1CCN(c2ccccc2)CC1 | 0.0541 |
| N[C@@H](Cc1ccc(O[S+](=O)([O-])c2cccc3cccnc23)cc1)C(=O)N1CCN(c2ccccc2)CC1 | 0.473 |
| CC(C)(C)c1cc(O)c(CN)c(C(C)(C)C)c1 | -0.824 |
| O=C([C@@H](Cc1ccc(O[S+](=O)([O-])c2cccnc2)cc1)N[S+](=O)([O-])c1cccc2cccnc12)N1CCN(c2ccccc2)CC1 | -1.01 |
| O=C([C@H](Cc1ccc(O[S+](=O)([O-])c2cccc3cccnc23)cc1)N[S+](=O)([O-])c1cccnc1)N1CCN(c2ccccc2)CC1 | -0.283 |
| COC(=O)[C@H](Cc1ccc(O[S+](=O)([O-])c2cccc3cnccc23)cc1)N(C)[S+](=O)([O-])c1ccc2cnccc2c1 | -0.184 |
| CN1CCN(C(=O)[C@H](Cc2ccc(O[S+](=O)([O-])c3cccc4cnccc34)cc2)N[S+](=O)([O-])c2cccc3cnccc23)CC1 | 10.3 |
| CC(C)(C)OC(=O)N[C@@H](Cc1ccc(O[S+](=O)([O-])c2cccc3cnccc23)cc1)C(=O)N1CCN(c2ccccc2)CC1 | -1.52 |
| CNC1CCC(N(Cc2ccc(OC)c(-c3ccc(C#N)cc3)c2)C(=O)c2sc3ccccc3c2Cl)CC1 (centres undefined) | -1.61 |
| O=C(NCCN1CCCC1)[C@H](Cc1ccc(OS(=O)(=O)c2cccc3cnccc23)cc1)NS(=O)(=O)c1cccc2cnccc12 | 0.578 |
| CC(C)(C)OC(=O)N[C@@H](Cc1ccc(O[S+](=O)([O-])c2cccnc2)cc1)C(=O)N1CCN(c2ccccc2)CC1 | -0.793 |
